Test results from PubChem BioAssay (EPA / NIEHS).
Values joined by “and” are separate entries in the source; they are usually repeats but may differ in a detail not shown here. Equal values may be shown once. Some compounds were tested as several samples or in several runs, with calls that do not always agree. Active and inactive are the calls of the source. The calls were made as follows: active = hit-call score of the fitted dose curve at least 0.9, where 1 is the maximum; inactive = score below 0.9.

What was measured:
[1] = APR_HepG2_StressKinase_1hr: Apredica 1-hour HepG2 Assay for Stress Kinase (AID 2282906); details: HepG2 stress kinase (phospho-c-Jun) imaging, actives raise or lower the signal
In short: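 High-content imaging of phospho-c-Jun immunostaining (with Hoechst nuclear identification) after a 1 h exposure of HepG2 cells to 10 concentrations from 0.39 to 200 uM, final DMSO 0.5%. Fitted bidirectionally against DMSO.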

[2] = APR_HepG2_NuclearSize_24hr: Apredica 24-hour HepG2 Assay for Nuclear Size (AID 2282907); details: high-content imaging, actives raise or lower the signal
In short: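 Nuclear size is measured by fluorescence high-content imaging of Hoechst-labelled HepG2 nuclei after 24 hr of treatment (0.39–200 uM, 0.5% DMSO). Cells are fixed in 3.7% formaldehyde before staining, and DMSO serves as the baseline for bidirectional curve fitting.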

[3] = APR_HepG2_CellLoss_24hr: Apredica 24-hour HepG2 Assay for Cell Loss (AID 2282908); details: high-content imaging;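 as to AC50: fit in both directions so a hit may be cell loss or gain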
In short: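 Nuclear count serves as the viability measure: treated cells are fixed, permeabilized and labelled with Hoechst 33342, and six images per well are analysed to identify valid nuclei. Doses span 0.39–200 uM, and activity in either direction is scored against DMSO.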

[4] = APR_HepG2_MicrotubuleCSK_24hr: Apredica 24-hour HepG2 Assay for Microtubule CSK Stabilty (AID 2282909); details: HepG2 microtubule cytoskeleton imaging, actives raise or lower the signal
In short: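 Compounds were applied to HepG2 cells for 24 hours across 0.39–200 uM in duplicate, with final DMSO at 0.5% v/v. Fixed, permeabilized cells were labeled for alpha-tubulin and nuclei, and tubulin fluorescence was quantified by imaging, fitted bidirectionally against DMSO.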

[5] = APR_HepG2_MitoticArrest_24hr: Apredica 24-hour HepG2 Assay for Mitotic Arrest (AID 2282910); details: high-content imaging, actives raise or lower the signal
In short: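 High-content imaging of fixed HepG2 cells labeled with Hoechst 33342 and anti-phospho-histone H3, after 24 h treatment. Ten concentrations 0.39 to 200 uM in duplicate, final DMSO 0.5%; changes fitted both directions relative to DMSO.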

[6] = APR_HepG2_MitoMembPot_24hr: Apredica 24-hour HepG2 Assay for Mitochondrial Membrane Potential (AID 2282911); details: imaging, actives raise or lower the signal
In short: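 Mitochondrial membrane potential imaged via MitoTracker Red CMXRos (250 nM, 30 min pre-fixation) in fixed HepG2 cells with Hoechst nuclear identification. Ten concentrations 0.39–200 uM, 24 h treatment, 0.5% DMSO; CCCP as positive control.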

[7] = APR_HepG2_MitoMass_24hr: Apredica 24-hour HepG2 Assay for Mitochondrial Mass (AID 2282912); details: high-content imaging, actives raise or lower the signal
In short: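 After 24 hr of treatment at 0.39 to 200 uM, HepG2 cells take up 250 nM MitoTracker Red CMXRos for 30 min and are then fixed with 3.7% formaldehyde. Per-well images are quantified, and any change in either direction is scored against solvent.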

[8] = APR_HepG2_p53Act_24hr: Apredica 24-hour HepG2 Assay for p53 Activation (AID 2282913); details: high-content imaging, actives raise or lower the signal;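 also: p53 protein immunofluorescence averaged per cell in HepG2 with Hoechst nuclei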
In short: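 Fluorescence imaging of formaldehyde-fixed HepG2 cells labelled for p53 and with Hoechst, 24 h after dosing (0.39–200 uM, duplicate wells, 0.5% v/v DMSO). Signal fitted in both directions relative to DMSO.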

[9] = APR_HepG2_CellCycleArrest_72hr: Apredica 72-hour HepG2 Assay for Cell Cycle Arrest (AID 2282914); details: high-content imaging, actives raise or lower the signal
In short: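 Read-out: nuclear DNA content from Hoechst 33342 high-content imaging (20x, six fields/well) after 3.7% formaldehyde fixation, fitted bidirectionally against DMSO. Treatment was 72 h in HepG2, ten concentrations 0.39–200 uM, duplicate, 0.5% DMSO.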

[10] = APR_HepG2_P-H2AX_72hr: Apredica 72-hour HepG2 Assay for H2AX Phosphorylation (AID 2282916); details: imaging, actives raise or lower the signal;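 also: phospho-histone H2A.x immunostain intensity per cell marking DNA damage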
In short: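 Human hepatoma HepG2 cells are dosed across ten concentrations (0.39 to 200 uM, 0.5% v/v DMSO) and incubated 72 hr. Phospho-histone H2A.x is then detected by antibody staining alongside c-Jun and Hoechst, and quantified by automated fluorescence imaging.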

[11] = APR_HepG2_MitoMembPot_72hr: Apredica 72-hour HepG2 Assay for Mitochondrial Membrane Potential (AID 2282917); details: imaging, actives raise or lower the signal
In short: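 Membrane potential read by MitoTracker Red CMXRos (250 nM, 30 min, pre-fixation) fluorescence imaging of HepG2 after 72 hr exposure. Ten concentrations, 0.39–200 uM, duplicate wells, 0.5% DMSO; fitted in both directions against DMSO baseline.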

[12] = APR_HepG2_MitoticArrest_72hr: Apredica 72-hour HepG2 Assay for Mitotic Arrest (AID 2282918); details: high-content imaging, actives raise or lower the signal
In short: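 High-content imaging of fixed human HepG2 cells after 72 h compound exposure (0.39–200 uM, duplicates, 0.5% DMSO); mitotic arrest scored from phospho-histone H3 and nuclear Hoechst staining relative to DMSO.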

[13] = APR_HepG2_MicrotubuleCSK_72hr: Apredica 72-hour HepG2 Assay for Microtubule CSK Stabilty (AID 2282919); details: HepG2 microtubule cytoskeleton, high-content imaging, actives raise or lower the signal
In short: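 High-content imaging of alpha-tubulin staining in fixed HepG2 cells after 72 hr treatment with ten concentrations from 0.39 to 200 uM (0.5% DMSO). Fitting was bidirectional against DMSO; taxol served as positive control.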

[14] = APR_HepG2_P-H2AX_24hr: Apredica 24-hour HepG2 Assay for H2AX Phosphorylation (AID 2282920); details: high-content imaging, actives raise or lower the signal
In short: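 High-content imaging of phospho-histone H2A.x immunofluorescence, nuclei counterstained with Hoechst 33342, in fixed HepG2 cells. Compounds ran 0.39–200 uM in duplicate for 24 h, final DMSO 0.5%. Signal change fitted both directions against DMSO.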

[15] = APR_HepG2_StressKinase_24hr: Apredica 24-hour HepG2 Assay for Stress Kinase (AID 2282922); details: HepG2 stress kinase (phospho-c-Jun) imaging, actives raise or lower the signal
In short: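 High-content imaging of phospho-c-Jun immunofluorescence in fixed, permeabilized HepG2 cells after 24 h dosing. Ten concentrations, 0.39 to 200 uM, run in duplicate at 0.5% v/v DMSO; gain or loss of signal versus DMSO.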

[16] = APR_HepG2_p53Act_72hr: Apredica 72-hour HepG2 Assay for p53 Activation (AID 2282923); details: high-content imaging, actives raise or lower the signal;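 also: average cellular p53 protein immunofluorescence intensity in HepG2 cells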
In short: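 Imaging-based endpoint: after 72 hr compound exposure (up to 200 uM, 0.5% DMSO), fixed and permeabilized monolayers were labelled with anti-p53 antibody and imaged; signal change in either direction was fitted relative to DMSO controls.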

[17] = APR_HepG2_MitoMass_72hr: Apredica 72-hour HepG2 Assay for Mitochondrial Mass (AID 2282924); details: high-content imaging, actives raise or lower the signal;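 also: MitoTracker Red CMXRos stain intensity per cell imaged as mitochondrial mass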
In short: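 Readout is imaged MitoTracker Red (250 nM, 30 min, pre-fixation) signal, fitted bidirectionally against DMSO baseline. Human HepG2 liver cells received compound 0.39–200 uM in duplicate for 72 hr, final DMSO 0.5%.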

[18] = APR_HepG2_CellCycleArrest_24hr: Apredica 24-hour HepG2 Assay for Cell Cycle Arrest (AID 2282905); details: imaging, actives raise or lower the signal;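 also: cell cycle arrest scored as ratio of 2N to 4N nuclear DNA content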
In short: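 Compounds (0.39 to 200 uM, final DMSO 0.5% v/v) are applied to HepG2 cells for 24 hours; cells are then fixed, permeabilized and nuclei labeled with Hoechst 33342. Automated imaging measures DNA content, and activity is fitted in both directions against DMSO.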

[19] = APR_HepG2_StressKinase_72hr: Apredica 72-hour HepG2 Assay for Stress Kinase (AID 2282921); details: HepG2 stress kinase (phospho-c-Jun) imaging, actives raise or lower the signal
In short: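 After a 72 h compound treatment spanning 0.39 to 200 uM, formaldehyde-fixed cells are labelled for phosphorylated c-Jun and nuclei, imaged by automated fluorescence microscopy, and activity is fitted in both directions relative to DMSO controls.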

[20] = APR_HepG2_CellLoss_72hr: Apredica 72-hour HepG2 Assay for Cell Loss (AID 2282915); details: high-content imaging
In short: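 Cell number comes from Hoechst 33342-labelled nuclei, imaged at 20x after 3.7% formaldehyde fixation. Dosing was 0.39–200 uM, ten concentrations in duplicate, 0.5% DMSO final, for 72 h. Bidirectional fit relative to DMSO baseline.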

Measured: AC50

CC(C)(C)c1ccc(CSc2cnn(C(C)(C)C)c(=O)c2Cl)cc1
active: [3] 2.58 µM | [9] 16.1 µM | [13] 7.56 µM
inactive: [1] | [2] | [4] | [5] | [6] | [7] | [8] | [10] | [11] | [12] | [14] | [15] | [16] | [17]

CCCN(CCC)c1c([N+](=O)[O-])cc(S(N)(=O)=O)cc1[N+](=O)[O-]
active: [2] 68.3 µM and 117 µM | [4] 109 µM | [5] 35.4 µM and 38.4 µM | [6] 31.6 µM and 117 µM and 110 µM | [7] 164 µM and 113 µM | [10] 128 µM and 34.6 µM | [12] 34 µM and 82.3 µM | [14] 31.7 µM and 35.9 µM | [15] 116 µM | [17] 94.8 µM
inactive: [1] | [2] | [4] | [5] | [6] | [7] | [10] | [11] | [12] | [13] | [14] | [15] | [17]

COc1ccc(C(c2ccc(OC)cc2)C(Cl)(Cl)Cl)cc1
inactive: [18] | [1] | [2] | [5] | [6] | [7] | [8] | [11] | [14] | [19] | [15] | [17]
active: [3] 60.5 µM | [4] 69.8 µM | [10] 98.2 µM | [12] 65 µM | [13] 71 µM

CO/C=C(/C(=O)OC)c1ccccc1Oc1cc(Oc2ccccc2C#N)ncn1
active: [3] 16.2 µM and 36.5 µM | [6] 21.2 µM | [8] 110 µM | [10] 53.2 µM and 42.2 µM | [11] 164 µM | [12] 13.9 µM and 24.7 µM and 31 µM | [17] 1.68 µM and 3.44 µM
inactive: [1] | [2] | [3] | [4] | [5] | [6] | [7] | [8] | [10] | [11] | [12] | [13] | [14] | [15] | [17]

COC(=O)c1ccccc1C(=O)OC
inactive: [18] | [1] | [2] | [3] | [4] | [5] | [6] | [7] | [8] | [20] | [10] | [11] | [12] | [13] | [14] | [15] | [16] | [17]
